RORg inh = blocks mouse ROR gamma transcriptional activity; P51450; Drosophila S2 Gal4-RORgamma UAS-luciferase reporter, 20 h; Potency, µM (top dose mostly 53.6 µM), for the others: at the highest dose activity change, negative = inhibition, most hits filed as inhibitors; hit rate 5.4% among 310,000; note: nearly all actives have a fitted effect of over 60% in size
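A Gal4/UAS one-hybrid system in insect cells: metallothionein-promoter Gal4–ROR gamma fusion plus Photinus luciferase reporter. Copper sulfate 700 uM final, 20 hr ambient incubation, luminescent detection after 10 min with reagent.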
TDP1 inh = inhibitors of human tyrosyl-DNA phosphodiesterase TDP1; Potency, µM (titrated, usually from 130 µM), for the others: top-dose activity change, negative = inhibition, actives largely listed as inhibitors; recombinant TDP1, AlphaScreen DNA substrate cleavage; Q9NUW8; hit rate 0.28% among 350,000; note: nearly all actives have a fitted effect of over 40% in size
Target sequence (Q9NUW8 whole entry, looked up): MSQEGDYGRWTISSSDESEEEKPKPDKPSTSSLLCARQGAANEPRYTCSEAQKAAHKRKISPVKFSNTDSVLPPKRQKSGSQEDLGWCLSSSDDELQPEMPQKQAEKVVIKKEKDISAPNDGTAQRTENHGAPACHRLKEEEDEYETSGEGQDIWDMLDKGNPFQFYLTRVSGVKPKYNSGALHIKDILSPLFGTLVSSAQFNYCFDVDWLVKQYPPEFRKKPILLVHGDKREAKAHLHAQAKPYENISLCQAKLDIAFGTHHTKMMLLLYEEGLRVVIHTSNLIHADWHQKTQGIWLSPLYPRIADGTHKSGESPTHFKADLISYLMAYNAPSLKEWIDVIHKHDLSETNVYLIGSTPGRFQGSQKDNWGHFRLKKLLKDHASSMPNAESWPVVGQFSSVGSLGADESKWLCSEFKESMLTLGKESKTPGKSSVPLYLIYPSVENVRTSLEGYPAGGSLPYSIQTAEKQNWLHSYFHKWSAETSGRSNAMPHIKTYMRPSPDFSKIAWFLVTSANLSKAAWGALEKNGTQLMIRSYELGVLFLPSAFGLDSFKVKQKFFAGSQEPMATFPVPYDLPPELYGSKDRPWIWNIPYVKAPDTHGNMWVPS
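Recombinant E. coli-expressed Tdp1 (1 nM) preincubated with compound 15 min at RT, then 5'-biotin/3'-phosphotyrosine-FITC DNA substrate (15 nM) added for 5 min. AlphaScreen beads (10 ug/ml) added, 10 min RT; tyrosine-FITC cleavage read as signal loss.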
DT40 TDP1 no CPT = qHTS for Inhibitors of human tyrosyl-DNA phosphodiesterase 1 (TDP1): qHTS in cells in absence of CPT; DT40 Tdp1-/- hTDP1 cells, no CPT, ATP luminescence, 48 h; Potency, µM (doses to about 46.2 µM), without a hit: at the highest dose activity change, negative = growth inhibition, hits mostly inhibitors; hit rate 15% among 420,000; note: nearly all actives have a fitted effect of over 55% in size
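Stably hTDP1-transfected Tdp1-null chicken DT40 cells were treated with library compounds minus camptothecin and grown for at least 48 hr at 37 °C, after which cellular ATP was quantified by luminescence.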
Gal4-VP16 FLuc = inhibits Gal4-VP16 luciferase reporter, ROR gamma counter-screen; Drosophila S2 Gal4-VP16 UAS-luciferase, luminescence, 20 h; Potency, µM (doses to about 53.6 µM), inactives show at the highest dose activity, negative = inhibition, usual class: inhibitors; hit rate 3.5% among 310,000; AID 2546;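 note: Gal4-VP16 expression switched on by copper sulfate through the metallothionein promoter; nearly all actives have a fitted effect of over 50% in size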
TDP1 cell CPT = growth inhibition of DT40 Tdp1-/-;hTDP1 cells with camptothecin (screen for TDP1 inhibitors) | chicken DT40 Tdp1-/-;hTDP1 cells + 20 nM CPT, ATP luminescence, 48 h | Potency, µM (highest dose often 46.2 µM), for the others: top-dose activity change, negative = growth inhibition, most hits filed as inhibitors | hit rate 12% among 420,000 | AID 686979; note: nearly all actives have a fitted effect of over 55% in size
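Cell growth measured by CellTiter-Glo luminescence after a minimum 48 h, 37 C compound exposure with 20 nM CPT in Tdp1-knockout DT40 cells stably expressing hTDP1, seeded 400/well; qHTS titration format.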
* hit, by the source's call; ? = inconclusive; / = no result given; [ ] = remark or other dose. This is a sample that favours compounds with a hit; in the whole collection about 19% have one here. Calls come from the whole dose curve; as a rule, active = well fitted curve in the direction sought with a large enough effect; inconclusive = small, poorly fitted or top-dose-only effect, or another doubt; inactive = no such curve, though single readings can be large; an effect the other way counts as inactive or inconclusive. % is set by controls: 0 for no effect and ±100 for the full control effect; potency is the fitted concentration of half-maximal effect.

SMILES | RORg inh | TDP1 inh | DT40 TDP1 no CPT | Gal4-VP16 FLuc | TDP1 cell CPT
Cn1c(=O)c2c(nc(N/N=C/c3ccc(OC(=O)c4ccco4)cc3)n2Cc2ccccc2Cl)n(C)c1=O | 10.0% | 3.1% | 8.2µM* | -1.2% | 6.51µM*
O=C(Nc1ccn(CCCNC2CCN(Cc3ccccc3)CC2)c(=O)n1)OCc1ccccc1 | / | / | 18.4µM* | / | ?
CCC(O)C1CCN(Cc2cn(Cc3ccccc3)nc2-c2cc3ccccc3o2)CC1 (configuration not stated) | ? | 0.0% | ? | ? | ?
COc1ccc(N2CCOCC2)c(NC(=O)COc2cccc(C)c2C)c1 | -26.9% | 4.9% | ? | 8.5% | ?
CC(Sc1nnc(-c2ccc(Cl)cc2Cl)n1Cc1ccccc1)C(=O)Nc1nccs1 (configuration not stated) | 11.2µM* | 5.9% | ? | -21.4% | ?
Cc1cc(C)cc(OCC(=O)Nc2ccc(-c3nc4ncccc4o3)cc2C)c1 | / | 7.0% | ? | / | -4.5%
CCN(C(=O)CSc1ncn[nH]1)c1c(N)n(Cc2ccccc2)c(=O)[nH]c1=O | / | -13.2% | 15.1% | / | -1.7%
OC(CNCCc1ccc(C(F)(F)F)cc1)COc1ccc2ccccc2c1 (configuration not stated) | 15.8µM* | 2.7% | -49.3% | 11.2µM* | ?
COc1cc2c(O)c3c(c(-c4ccc5c(c4)OCO5)c2cc1OC)C(=O)OC3 | ? | 3.2% | 3.26µM* | 1.8% | 1.84µM*
Cc1ccc(/C=N/NC(=O)c2c(C)nc3ccc(Br)cn23)cc1 | 7.08µM* | / | 0.581µM* | ? | 0.731µM*
COCCN1CCN(C(=O)c2cnn(-c3nccc(-c4ccco4)n3)c2C(C)C)CC1 | / | / | -2.7% | / | 15.7%[9.04 µM]
COc1ccccc1COC(=O)c1cccc(S(=O)(=O)N2CCCC2)c1 | / | -17.2% | ? | / | -15.3%
CN(C)c1ccc(-c2nn3c(-c4ccc(Cl)cc4Cl)nnc3s2)cc1 | -27.7%[0.365 µM] | 3.3% | / | / | /
CCOC(=O)c1c(NC(=O)CN2CCCCC2)sc2c1CCN(C(=O)OCC)C2 | -20.3% | 0.0% | ? | 8.1% | ?
COc1cc(Cl)ccc1OC1(C)CCN(Cc2cccc(OC)c2OC)C1 (configuration not stated) | / | / | 16.4µM* | / | 13µM*
CCCC[n+]1c(-c2ccc(Cl)cc2Cl)csc1Nc1ccccc1 | 133.4% | 2.3% | 20.6µM* | ? | ?
COc1ccc(N2C(=O)C3C4C=CC(c5ccccc5)(C3C2=O)C2C(=O)N(c3ccc(OC)cc3)C(=O)C42)cc1 (configuration not stated) | 10.0% | 5.1% | -3.5% | -7.9% | 0.6%
C/C(=N\NC(=O)C(=O)Nc1cccc(Cl)c1)c1ccncc1 | ? | 1.1% | 7.31µM* | 5.62µM* | 11.6µM*
Cc1ccc(/C=C2/SC(=S)N(CCC(=O)N3CCOCC3)C2=O)cc1 | -26.5% | -2.3% | 16.4µM* | ? | 11.6µM*
c1cncc(C(c2nnnn2C2CCCCC2)N2CCCCC2)c1 (configuration not stated) | 10.6% | 2.6% | -0.8% | -8.1% | -21.7%
COC(=O)c1ccc(/C=N/Nc2nc(-c3ccc(Cl)cc3Cl)cs2)cc1 | -17.6% | 6.0% | / | 14.4% | /
N[C@@H](Cn1c2c(c(=O)[nH]c1=O)CCC2)C(=O)O | 0.3% | 0.0% | / | -3.5% | /
CC1(C)Cc2c(ccc3ccccc23)C(=O)N1 | -39.4% | 4.1% | 20.6µM* | -8.6% | ?
O=S(=O)(Nc1nc2c(s1)CCCC2)c1ccc(Br)cc1 | ? | -3.3% | ? | -3.0% | ?
O=C(NCc1cccnc1)C1CC(c2ccc(Cl)c(Cl)c2)=NO1 (configuration not stated) | ? | / | 20.6µM* | -20.9% | ?
SMILES | RORg inh | TDP1 inh | DT40 TDP1 no CPT | Gal4-VP16 FLuc | TDP1 cell CPT
CCC(Sc1nc2ccsc2c(=O)n1Cc1ccc(C(=O)O)cc1)C(=O)Nc1ccc(Cl)cc1 (configuration not stated) | / | / | -5.6% | / | ?
Cc1ccc(C(=O)Nc2cnn(-c3ccc(C(=O)NCc4nc(-c5ccccc5)n[nH]4)cc3)c2)c(C)c1 | / | / | 1.84µM* | / | 0.92µM*
Cc1c(C(=O)N2CCC(C)CC2)c(S(=O)(=O)Nc2ccc(OC(F)(F)F)cc2)c(C)n1C | / | 3.8% | 16.4µM* | / | ?
O=C(NCCN1C(=O)S/C(=C/c2cccnc2)C1=O)C1=NN(c2ccccc2)C(=O)CC1 | / | 4.6% | 11.0% | / | ?
O=C(CCSc1ccc(Cl)cc1)c1cccs1 | ? | 1.0% | 2.31µM* | ? | 1.84µM*
COC(=O)c1[nH]c2cc(OC)c(OC)cc2c1/C=N/Nc1ccccc1 | -11.7% | / | 18.4µM* | -8.3% | ?
COc1cc(-c2ccno2)ccc1S(=O)(=O)N1CCN(c2cccc(Cl)c2)CC1 | / | -0.5% | ? | / | 23.1µM*
Cc1ccc(S(=O)(=O)NC(CCc2ccccc2)CC(=O)C(C)(C)C)cc1 (configuration not stated) | 35.3% | 2.6% | 16.4µM* | -26.2% | 23.1µM*
CC(C)Oc1cc(F)ccc1-c1cc(C(=O)NC2CCCCC2)[nH]n1 | / | / | ? | / | 20.6µM*
Cc1cc(NC(=O)COc2ccccc2)ccc1Cl | 16.5% | -5.8% | -13.9% | 9.4% | -8.2%
COc1cc(CC(=O)OCC(=O)Nc2ccc3c(c2)OCO3)cc(OC)c1OC | -4.5% | 7.4% | 2.8% | 5.0% | -18.4%
O=C(Nc1ccn(CCCNCCN2CCOCC2)c(=O)n1)OCc1ccccc1 | / | / | -93.2% | / | -103.1%
O=c1ccn([C@@H]2O[C@H](CNS(=O)(=O)c3csc(-c4ccno4)c3)[C@@H](O)[C@H]2O)c(=O)[nH]1 | / | / | -8.5% | / | -27.9%
CN(C)c1ccc(CNCCC(Cc2ccccc2)c2ccco2)cc1 (configuration not stated) | ? | 7.2% | 10.3µM* | ? | 9.2µM*
Cc1ccc(-c2cc(-c3ccccc3O)nc(N/N=C/c3cccnc3)n2)cc1 | ? | 3.9% | 11.6µM* | ? | 16.4µM*
O=C1NC[C@H](c2ccccc2)N(CCCCC2CCCCC2)C1=O | / | / | -24.2% | / | ?
Cc1nn2c(Nc3ccc(F)cc3)c3c(nc2c1-c1ccccc1)CCC3 | 2.82µM* | 0.0% | -2.2% | ? | -17.6%
CCn1c(=O)c2sccc2n(CC(=O)NC2CCCC2)c1=O | 1.1% | 4.6% | -9.8% | -5.1% | -1.2%
COc1ccc(S(=O)(=O)N2CC=C(c3ccccc3)CC2)cc1OC | / | / | 23.1µM* | / | ?
COc1cccc(CNC(=O)CCc2c(C)c3cc4c(C)c(C)oc4cc3oc2=O)c1 | / | -2.3% | ? | / | ?
